Screening data (PubChem BioAssay)
LASV entry inh: inhibitors of Lassa virus binding or cell entry | Lassa virus pseudotype entry inhibition, cell reporter | Potency, µM (highest dose often 37.9 µM), without a hit: at the top dose activity change, negative = inhibition, actives largely listed as inhibitors | 300,000 tested, 1.2% active | AID 540256; calls by dose curve; tested in HEK293 cells; further: potency means the concentration at half of the fitted maximal effect; nearly all actives have a fitted effect of over 50% in size
HCMV antiviral: human cytomegalovirus inhibition | HFF cells, HCMV-luciferase reporter, 72 h; active compounds read low | activity change, negative = inhibition, % at 57.5 µM | 410,000 tested, 4.5% active; in the data active means activity change below about -60%; inconclusive means no clear call, values can overlap the other calls; inactive means above about -39%
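Screen run at 2 compound doses on HFFs infected with reporter HCMV, MOI 1 PFU/cell. Luciferase activity from cell lysates at 72 h post infection gave inhibition relative to buffer-only and Salinomycin wells.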
MARV entry inh: blocks Marburg virus binding to or entry into cells. Marburg virus pseudotyped entry inhibition, cell reporter. Potency, µM (series often up to 37.8 µM), without a hit: at the top dose activity change, negative = inhibition, actives largely listed as inhibitors. 300,000 tested, 1.8% active; calls by dose curve; tested in HEK293 cells; further: potency means the concentration at half of the fitted maximal effect
FMDV antiviral: foot and mouth disease virus antiviral activity. FMDV antiviral cell-based qHTS. Potency, µM (doses to about 57.9 µM), inactives show at the highest dose activity change, negative = inhibition, most hits filed as inhibitors. 410,000 tested, 1.2% active; calls by dose curve; tested in HEK293T cells; further: read-out not given here; potency means the concentration at half of the fitted maximal effect; nearly all actives have a fitted effect of over 45% in size
An asterisk follows results filed as active; u = inconclusive; x = no result given; ! = not active in a repeat; [ ] = remark or other dose. Compounds with a hit are over-represented: about 6.2% of the library has one in this group of screens. On the % scale 0 is the no-effect control and ±100 the full control effect.

SMILES	LASV entry inh	HCMV antiviral	MARV entry inh	FMDV antiviral
CCN(CC)CCNC(=O)c1cc2c(s1)-c1ccccc1SC2	x	-72*	x	-8%
CCCCn1c(CCl)nc2cc(S(=O)(=O)N3CCOCC3)ccc21	0%	-23	-22%	32µM*
Cc1nnc2n(c1=O)C(CS(=O)(=O)c1ccccc1)CS2 (configuration not stated)	8%	49	-16%	-24%
COc1cc(-c2cnc3ccccc3c2)cc2c1OCCN(C(=O)CCn1nc(C)cc1C)C2	x	x	x	-10%
Cc1ccc2cc(CN(C)C(=O)c3cccc(Cl)c3)c(=O)[nH]c2c1	-20%[46.1 µM]	4	18%[46.1 µM]	-1%
Cc1ccc2sc(N3CCN(C(=O)CCS(=O)(=O)c4ccc(F)cc4)CC3)nc2c1C	13%[46.1 µM]	-37	x	u
Cc1ncsc1C(=O)N1CCCC(C(=O)c2ccc3ccccc3c2)C1 (configuration not stated)	-12%	-38	u	28µM*
COc1ccc(OC)c(Nc2ccc(Nc3cc(OC)ccc3OC)nn2)c1	-15%	-86*	u	u
CC[C@H](C)[C@H]1CNC(=O)C(=O)N1CC1CCN(CC(C)C)CC1	x	-1	x	x
CC(=O)C(C(=O)Nc1c(C)cccc1C)N(Cc1ccco1)C(=O)C(=O)c1ccccc1 (configuration not stated)	x	-12	x	x
Cc1nn(CCC(=O)N2CCN(c3ccccc3F)CC2)c(C)c1S(=O)(=O)N1CCCC1	4%[46.1 µM]	-34	x	-4%
COc1ccc(C2=NN(S(=O)(=O)c3ccccc3)C(c3ccccc3)C2)cc1 (configuration not stated)	x	-20	x	5%
Cc1ccc2nc(C(Cl)(Cl)Cl)nc(N/N=C/c3ccc([N+](=O)[O-])cc3)c2c1	25%	-28	10%[46.1 µM]	22µM*
Cc1ccccc1CNc1ncnc2c1ncn2[C@@H]1O[C@@H](CO)[C@H](O)[C@@H]1O	x	x	18%	x
CC(C)N=c1scc(-c2cccs2)n1/N=C/c1ccc(O)c(O)c1O	u	u	u	-21%
O=C(c1cc(COc2cccc(C(F)(F)F)c2)on1)N1CCC(c2ccncc2)CC1	x	x	x	-2%
CC1CC(C)CN(S(=O)(=O)c2ccccc2[N+](=O)[O-])C1 (configuration not stated)	2%	-72*	-13%	-10%
COc1cccc(C(=O)N/N=C/C(Br)=C/c2ccccc2)c1	-21%	u	u	6%
CN1CCc2cc(Cl)c(O)cc2[C@@H](c2ccccc2)C1	0%	-65*	-10%	1.3µM*!
COc1ccc(NC(=S)N(CCCN2CCCC2)Cc2cccn2Cc2ccc(Cl)cc2)cc1Cl	x	-79*	x	-24%
O=C(NC1CCCCC1)C(c1ccccc1)n1c(=O)c(-c2ccco2)nc2ccccc21 (configuration not stated)	x	5	x	-13%
C=CCn1c(N)c(C(=O)Nc2ccccc2OC)sc1=S	-4%	46	15%	32%
O=C(OCc1ccccc1)c1cc(S(=O)(=O)N2CCCCC2)ccc1N1CCOCC1	u	-23	u	u
CC(=O)N1CCc2cc(S(=O)(=O)N3CCc4ccccc43)ccc21	u	-68*	u	u
Cc1cc(C)n2nc(/C(C#N)=C/c3ccccn3)c(C#N)c2n1	10µM*	7	u	u
SMILES	LASV entry inh	HCMV antiviral	MARV entry inh	FMDV antiviral
CCCCc1nc2ccccc2c(NC(=O)CNC(C)(C)C)c1CCC	15%	-21	2%[46.1 µM]	-19%
O=C(CCCN1C(=O)/C(=C/c2ccccc2OC(F)F)SC1=S)Nc1cccnc1	u	-65*	u	u
CN(CC1CCCCC1)[C@@H]1CC[C@@]23CCCN2C(=O)CCC[C@H]3[C@H]1Cc1ccccc1	x	27	x	x
CC(C)(C)c1ccc(S(=O)(=O)/C=C/C#N)cc1	3.7µM*	x	2.5µM*	x
Cc1noc(Cn2c(=O)c3ccccc3n(CC(=O)Nc3cccc(Cl)c3C)c2=O)n1	14%[46.1 µM]	-7	x	0%
Cc1nn(Cc2c(Cl)cccc2Cl)c(C)c1NC(=O)c1cc(C(C)C)on1	x	-98*	x	-9%
CC(CCc1ccccc1)NC(=O)COC(=O)c1ccc(S(C)(=O)=O)c([N+](=O)[O-])c1 (configuration not stated)	u	-99*	u	u
